This is a sample that favours compounds with a hit; in the whole collection about 2% have one here.
GALR2 agonist – activates the human galanin receptor 2. O43603. GALR2-expressing cells, agonist activation read-out. activation, % (no concentration beside the values). actives 0.48% (n = 140,000). AID 803; in the data active means activation above about 5%, passing the limit was not always enough;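 further: 0% = vehicle buffer wells and 100% = reference agonist at full effect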
S1P2 blocker – antagonists of human S1P2 receptor; cell-based S1P2 antagonist assay, inhibition at 5 uM; actives 0.21% (n = 97,000); inhibition, % at 5 µM; AID 736; O95136; in the data active means inhibition above about 45%;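 further: CRE beta-lactamase reporter cells expressing human S1P2 stimulated with S1P; 0% = agonist at EC80 alone and 100% = agonist plus reference antagonist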
S1P2 ag – S1P2 (human) receptor agonism; actives 0.46% (n = 97,000); AID 729; activation, % at 4.5 µM; O95136; S1P2-expressing cell line, agonist reporter read-out; in the data active means activation above about 16%;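 further: 0% = vehicle low control and 100% = maximal reference agonist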
PLAP act – activates human placental alkaline phosphatase; actives 1.2% (n = 96,000); P05187; purified PLAP enzyme, luminescent substrate read-out; active compounds read high; activation fold at 20 µM; in the data active means activation fold above about 2
Target sequence (P05187 whole entry, looked up): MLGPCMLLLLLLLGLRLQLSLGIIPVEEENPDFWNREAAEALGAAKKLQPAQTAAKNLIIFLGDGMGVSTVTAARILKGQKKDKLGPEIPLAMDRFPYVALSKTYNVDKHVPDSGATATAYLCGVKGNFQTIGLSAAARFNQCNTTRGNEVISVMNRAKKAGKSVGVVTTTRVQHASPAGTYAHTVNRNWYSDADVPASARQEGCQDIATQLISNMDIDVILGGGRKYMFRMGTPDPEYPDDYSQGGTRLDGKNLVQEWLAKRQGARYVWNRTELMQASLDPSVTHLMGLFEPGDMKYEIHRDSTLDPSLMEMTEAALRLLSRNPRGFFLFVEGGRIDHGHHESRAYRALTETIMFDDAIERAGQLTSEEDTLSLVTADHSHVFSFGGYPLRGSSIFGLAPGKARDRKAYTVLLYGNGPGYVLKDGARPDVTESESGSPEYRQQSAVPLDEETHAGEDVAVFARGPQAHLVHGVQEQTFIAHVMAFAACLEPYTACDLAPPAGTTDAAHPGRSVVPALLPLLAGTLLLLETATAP
GALR2 blocker – blocks the human galanin receptor 2; O43603; GALR2-expressing cells, antagonist mode; inhibition, % at 4 µM; actives 0.39% (n = 140,000); in the data active means inhibition above about 27%;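 further: cells stimulated with galanin 1-16 at roughly its EC80; 0% = agonist challenge control and 100% = basal control without agonist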
GALR2 ag confirm – confirmation of human galanin receptor 2 (GALR2) agonists; shares compounds with GALR2 agonist; GALR2-expressing cells, agonist activation; activation, % at 5.6 µM; actives 10% (n = 460); in the data active means activation above about 8.4%;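 further: 0% = buffer-only vehicle wells and 100% = full reference agonist response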
BLA activ ctr – activates beta-lactamase reporter in GALR2 agonist counterscreen; shares compounds with GALR2 agonist; CHO NFAT-bla reporter, beta-lactamase FRET activation; activation, % at 5.6 µM; actives 10% (n = 460); AID 865;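 active means activation above the screen-wide mean activation plus 3 SD, cut at about 8% in these data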;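 further: 0% = DMSO with PBS wells and 100% = thapsigargin positive control wells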
Starred values were filed as active, the others as inactive; / = no result shown.

SMILES	GALR2 agonist	S1P2 blocker	S1P2 ag	PLAP act	GALR2 blocker	GALR2 ag confirm	BLA activ ctr
COc1ccc(CCN2CCC(Nc3nc4ccccc4n3Cc3ccc(F)cc3)CC2)cc1	25*	/	/	/	2	18*	3
COc1ccc(-c2nnc3n2N=C(c2cccc(Br)c2)CS3)cc1OC	9.7*	/	/	0.9	9	1	0
CCCCCCCC1CC(/C(C)=N/NC(N)=O)OC1=O (configuration not stated)	-1	/	/	/	5	/	/
C=CCN1C(=O)C(CC(=O)O)SC1=Nc1c(C)n(C)n(-c2ccccc2)c1=O (configuration not stated)	-1	0	0	1.3	-12	/	/
O=C(c1ccco1)N1CCN(C(=O)c2cc3c(=O)oc4ccccc4c3s2)CC1	30*	-8	-5	1	1	-1	-1
COc1cc(/C=C/C(=O)Nc2nc3ccc(S(=O)(=O)N(C)C)cc3s2)cc(OC)c1OC	2	/	/	/	11	/	/
O=C(NNS(=O)(=O)c1ccc([N+](=O)[O-])cc1)c1cnn(-c2ccccc2)c1-n1cccc1	1	11	-2	/	-5	/	/
COc1ccccc1NC(=S)Nc1ccccn1	44*	/	/	/	7	-1	-2
Cc1cccc(C2=NC(C(F)(F)F)(C(F)(F)F)c3c(n(-c4ccc(F)cc4)c(=O)[nH]c3=O)N2)c1	-2	/	/	/	0	/	/
O=C(NCC(c1cccs1)N1CCOCC1)c1ccc(Cl)c([N+](=O)[O-])c1 (configuration not stated)	-2	/	/	/	8	/	/
Cn1c(=O)c2c(nc(SCC(=O)NCc3ccc4c(c3)OCO4)n2Cc2ccc(Cl)cc2)n(C)c1=O	-2	-3	-4	/	1	/	/
CN(C)c1ccc(/C=C2\SC(=O)N(CC(O)Cn3c4ccccc4c4ccccc43)C2=O)cc1 (configuration not stated)	-1	/	/	/	-5	/	/
CC(CNc1ccccc1O)C(=O)O (configuration not stated)	0	/	/	/	0	/	/
COc1ccc(NC(=O)c2ccccc2F)cc1Cl	15*	-3	0	0.9	10	-1	-2
COC(=O)/C(=C/Nc1ccc(O)cc1)[N+](=O)[O-]	10	-10	-1	0.9	4	-1	-4
Cc1cccc2c1-c1sc(C(=O)Nc3nccs3)cc1CO2	89*	-12	24*	1.1	5	11*	24*
Cc1cccc(C)c1NC(=O)CN(C)CC(=O)Nc1cc(Cl)ccc1C#N	-1	-11	-4	1.9	15	/	/
COCCOC(=O)c1c(C)n(C)c2ccc(OC(=O)c3ccco3)cc12	86*	-10	-7	0.9	-9	0	1
CCOC(=O)c1c(NC(=O)C2=C(C)NC(=S)NC2c2ccc(CC)cc2)sc(C)c1C (configuration not stated)	9.5*	/	/	/	-2	4	4
COC(=O)c1ccc(-n2nnnc2SC)cc1	15*	9	-5	1	12	0	2
Cc1cc(C)c(-c2c(O)c3cnn(-c4ccccc4)c3[nH]c2=O)c(C)c1	34*	/	/	/	9	-1	-4
CC1CCN(c2ccccc2NC(=S)NC(=O)c2ccc(-c3cccc([N+](=O)[O-])c3)o2)CC1	21*	9	-3	1.1	8	-1	-1
Cc1ccc(C)c(CN2C(=O)C3CCCN3c3ccc(S(=O)(=O)N4CCOCC4)cc32)c1 (configuration not stated)	-1	4	-1	1.4	-8	/	/
O=C(NC1CC1)c1cc(-c2ccccn2)nc2ccccc12	-4	-13	-6	0.9	8	/	/
NS(=O)(=O)c1ccc(CCNc2nc3c(-c4cccc(F)c4)nnn3c3ccccc23)cc1	11*	/	/	/	18	3	2
S=c1[nH]nc(CCc2ccccc2)n1-c1ccccc1	-1	/	/	/	0	/	/
COC(=O)c1cc2ccsc2n1CC(=O)Nc1cc(C)cc(C)c1	10	-5	-2	0.8	0	2	-2
COc1ccc(OC)c(Nc2nc(N)nc(CSc3nnc(N)s3)n2)c1	17*	-30	-10	0.8	-4	-1	-1
N#Cc1c(NC(=O)c2ccccc2Cl)n(Cc2ccccc2)c2nc3ccccc3nc12	8.2*	/	/	/	10	4	7

Screening results from PubChem.
